According to PubChem BioAssay (NCI):
This is part of a sample that, as a whole, favours compounds with a hit. Of some 83,000 tested, about 20% had one in any assay.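 Activity criterion: percent growth below 10, measured after cells in 96-well plates were exposed to a single compound concentration for 48 hours.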 Activity calls are given as the source filed them.

Experiments:
Assay in all cases: NCI-60 one-dose screen, 48 h (100 = growth as untreated, 0 = no growth, -100 = all killed)
[1] = system: NCI-H23 lung; details: 10 µM unless noted
[2] = system: NCI-H226 lung; details: 10 µM unless noted
[3] = system: NCI-H322M lung; details: 10 µM unless noted
[4] = system: HOP-62 NSCLC; details: 10 µM unless noted
[5] = system: NCI-H460 lung; details: 10 µM unless noted
[6] = system: HOP-92 NSCLC; details: 10 µM unless noted
[7] = system: NCI-H522 lung; details: 10 µM
[8] = system: 786-0 renal; details: 10 µM unless noted
[9] = system: COLO 205 colon; details: 10 µM unless noted
[10] = system: DU-145 prostate; details: 10 µM unless noted
[11] = system: K-562 leukemia; details: 10 µM unless noted
[12] = system: MALME-3M melanoma; details: 10 µM unless noted
[13] = system: MDA-MB-231 breast; details: 10 µM unless noted
[14] = system: RXF 393 renal; details: 10 µM unless noted
[15] = system: SF-268 CNS; details: 10 µM unless noted
[16] = system: SF-295 CNS; details: 10 µM unless noted
[17] = system: SF-539 CNS; details: 10 µM unless noted
[18] = system: UACC-257 melanoma; details: 10 µM unless noted
[19] = system: M14 melanoma; details: 10 µM unless noted

Measured: growth

CCSc1nc(-c2ccc(F)cc2)c(C#N)c(=O)[nH]1
inactive: [1] 95.2% | [2] 98.7% | [3] 101% | [4] 110% | [5] 108% | [6] 131% | [7] 96.8% | [8] 108% | [9] 126% | [10] 122% | [11] 124% | [12] 85.1% | [13] 114% | [14] 104% | [15] 116% | [16] 103% | [17] 108% | [18] 102% | [19] 110%

COc1cc(/C=C2\SC(N3CCCCC3)=NC2=O)ccc1OCCCCCCOc1ccc(/C=C2\SC(N3CCCCC3)=NC2=O)cc1OC
active: [1] 5.35% | [2] -20.1% | [4] 6.62% | [5] -45.4% | [7] -11.5% | [9] 0.374% | [10] -7% | [11] 3.85% | [12] 5.59% | [14] -44.3% | [15] -1.61% | [16] 4.37% | [17] -1.19% | [18] -0.986%
inactive: [3] 48.3% | [6] 32.2% | [8] 50.5% | [13] 20.9% | [19] 13.1%

CC12CCC3C(=CCc4cc(O)ccc43)C1CCC2=O (stereo unspecified)
inactive: [1] 103% | [2] 102% | [3] 94.9% | [4] 99.2% | [5] 108% | [6] 99.4% | [7] 97% | [8] 105% | [9] 111% | [10] 115% | [11] 91.5% | [12] 90.5% | [13] 102% | [14] 113% | [15] 106% | [16] 92% | [17] 102% | [18] 113% | [19] 105%

CN[C@@H]1C(OC2[C@H](O[C@H]3[C@H](O)[C@@H](O)[C@H](N=C(N)N)[C@@H](O)[C@@H]3N=C(N)N)OC(C)[C@]2(O)CO)OC(CO)C(O)C1O (stereo partly specified)
inactive: [1] 103% | [2] 108% | [3] 111% | [4] 107% | [5] 113% | [6] 118% | [7] 112% | [8] 106% | [9] 109% | [10] 109% | [11] 113% | [12] 106% | [13] 104% | [14] 114% | [15] 118% | [16] 103% | [17] 109% | [18] 107% | [19] 112%

C/C=C(/C(=C/C)c1ccc(O)cc1)c1ccc(O)cc1
active: [14] 8.39% | [17] -3.67%
inactive: [1] 48% | [2] 69.9% | [3] 27.4% | [4] 36% | [5] 20.2% | [6] 58.5% | [7] 55.3% | [8] 39.3% | [9] 73.9% | [10] 28.2% | [11] 22.8% | [12] 23.1% | [13] 49.1% | [15] 45.6% | [16] 12% | [18] 53.9% | [19] 15.4%

Cc1onc(-c2ccccc2Cl)c1C(=O)N[C@@H]1C(=O)N2[C@@H]1SC(C)(C)[C@@H]2C(=O)O
inactive: [1] 112% | [2] 99.2% | [3] 104% | [4] 97.1% | [5] 112% | [6] 110% | [7] 96.1% | [8] 99% | [9] 109% | [10] 123% | [11] 91.6% | [12] 94.2% | [13] 113% | [14] 115% | [15] 110% | [16] 104% | [17] 112% | [18] 108% | [19] 98.2%

CC[C@H]1CN2CCc3cc(OC)c(OC)cc3C2C[C@@H]1CC1NCCc2cc(OC)c(OC)cc21 (stereo partly specified)
active: [1] -34.3% | [2] -25.4% | [3] -23.2% | [4] -29.4% | [5] -25.6% | [6] -17.8% | [7] -71.2% | [8] -19.6% | [9] -66.1% | [10] -31.6% | [11] -6.17% | [12] -58.1% | [13] -45.5% | [14] -42.9% | [15] -25.6% | [16] -29.2% | [17] -59.7% | [18] -27.8% | [19] -82.9%

O=C(Nc1nc(-c2ccc(Cl)cc2)cs1)c1cc(-c2ccc(Br)cc2)nc2ccc(Cl)cc12
active: [6] 5.28% | [17] 2.4% | [19] -16.8%
inactive: [1] 33.5% | [2] 71.2% | [3] 92.1% | [4] 37.2% | [5] 108% | [7] 75.3% | [8] 43% | [9] 89.1% | [10] 55.6% | [11] 25.2% | [12] 44.6% | [13] 37.8% | [14] 98.6% | [15] 31.6% | [16] 91%

Cc1ccc(C2=NNC(c3sc(Cl)nc3Cl)C2)cc1 (stereo unspecified)
inactive: [1] 91% | [2] 84.7% | [3] 83.2% | [4] 107% | [5] 104% | [6] 115% | [7] 18.1% | [8] 106% | [9] 99.8% | [10] 95.6% | [11] 11.7% | [12] 77.6% | [13] 92.1% | [14] 108% | [15] 98.3% | [16] 101% | [17] 118% | [18] 90.6% | [19] 86.5%

O=[N+]([O-])c1ccc2[nH]cc(-c3c4ccccc4cc4[nH]c5ccc([N+](=O)[O-])cc5c34)c2c1
active: [5] 4.24% | [8] 1.4% | [11] 9.96% | [14] -2.62% | [19] -3.7%
inactive: [1] 33.1% | [2] 39.5% | [3] 47.3% | [4] 48.5% | [6] 44.7% | [7] 11.3% | [9] 14% | [10] 36.6% | [12] 26.5% | [13] 45.6% | [15] 33.9% | [16] 22.5% | [17] 44%

CSc1nc2nc3c(c(-c4ccc(C)cc4)c2c(=O)[nH]1)CN(C)C/C3=C\c1ccc(C)cc1
inactive: [1] 88.4% | [2] 102% | [3] 103% | [4] 115% | [5] 111% | [6] 97.3% | [7] 93.2% | [8] 111% | [9] 121% | [10] 99.4% | [11] 103% | [12] 120% | [13] 86.3% | [14] 109% | [15] 90.9% | [16] 111% | [17] 124% | [18] 79.7% | [19] 104%

NS(=O)(=O)c1cc2c(cc1Cl)NC=NS2(=O)=O
inactive: [1] 109% | [2] 99% | [3] 98.5% | [4] 98.5% | [5] 110% | [6] 106% | [7] 91.4% | [8] 98.9% | [9] 110% | [10] 111% | [11] 120% | [12] 103% | [13] 113% | [14] 121% | [15] 109% | [16] 104% | [17] 103% | [18] 104% | [19] 96.4%

CC(C)CC1NC(=O)C(CCCN)NC(=O)C(C(C)C)NC(=O)C2CCCN2C(=O)C(Cc2ccccc2)NC(=O)C(CC(C)C)NC(=O)C(CCCN)NC(=O)C(C(C)C)NC(=O)C2CCCN2C(=O)C(Cc2ccccc2)NC1=O (stereo unspecified)
active: [1] -75.9% | [2] -59.7% | [3] -65.5% | [4] -86.5% | [5] -73.2% | [6] -56.7% | [7] -80.7% | [8] -85.9% | [9] -90.2% | [10] -52.5% | [11] -53.1% | [12] -76.3% | [13] -54.4% | [14] -65.7% | [15] -85.4% | [16] -77.4% | [17] -82.5% | [18] -72.9% | [19] -63.8%

CN1CCC[C@@H]1CCO[C@](C)(c1ccccc1)c1ccc(Cl)cc1
inactive: [1] 79.9% | [2] 75.5% | [3] 78.4% | [4] 75.2% | [5] 91.3% | [6] 51.6% | [7] 88% | [8] 66.5% | [9] 20% | [10] 91.5% | [11] 30.4% | [12] 71.8% | [13] 88.7% | [14] 38.7% | [15] 81.8% | [16] 63.2% | [17] 76.2% | [18] 23.4% | [19] 15.6%

NS(=O)(=O)c1cc(C2(O)NC(=O)c3ccccc32)ccc1Cl (stereo unspecified)
inactive: [1] 106% | [2] 97.9% | [3] 89.6% | [4] 109% | [5] 111% | [6] 104% | [7] 99.5% | [8] 102% | [9] 103% | [10] 116% | [11] 111% | [12] 95.4% | [13] 112% | [14] 109% | [15] 109% | [16] 103% | [17] 97.7% | [18] 112% | [19] 104%

COc1cc(-c2nc3nc4sc(C)c(C)c4c(=O)n3[nH]2)cc(OC)c1OC
inactive: [1] 94.1% | [2] 112% | [3] 93% | [4] 74.2% | [5] 92.9% | [6] 70.8% | [7] 61.4% | [8] 87.9% | [9] 94.2% | [10] 99.7% | [11] 47% | [12] 59.6% | [13] 91.2% | [14] 78.9% | [15] 95.9% | [16] 60.5% | [17] 83.4% | [19] 78.2%
